PLCb3 inh – inhibitors of human phospholipase C beta3 | Q01970 | Purified PLC-beta3, fluorogenic substrate, fluorescence | inhibition, % at 12.2 µM | 0.18% of 370,000 active; in the data active means inhibition above about 11%;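 further: 0% = median of compound wells on plate and 100% = full blocker control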
MBD2 DNA inh – MBD2-methylated oligo binding inhibition; Q9UBB5; TR-FRET, MBD2 binding to methylated oligonucleotide; inhibition, % at 4.4 µM; 0.31% of 370,000 active; AID 686964; in the data active means inhibition above about 13%
Target sequence (Q9UBB5 whole entry, looked up): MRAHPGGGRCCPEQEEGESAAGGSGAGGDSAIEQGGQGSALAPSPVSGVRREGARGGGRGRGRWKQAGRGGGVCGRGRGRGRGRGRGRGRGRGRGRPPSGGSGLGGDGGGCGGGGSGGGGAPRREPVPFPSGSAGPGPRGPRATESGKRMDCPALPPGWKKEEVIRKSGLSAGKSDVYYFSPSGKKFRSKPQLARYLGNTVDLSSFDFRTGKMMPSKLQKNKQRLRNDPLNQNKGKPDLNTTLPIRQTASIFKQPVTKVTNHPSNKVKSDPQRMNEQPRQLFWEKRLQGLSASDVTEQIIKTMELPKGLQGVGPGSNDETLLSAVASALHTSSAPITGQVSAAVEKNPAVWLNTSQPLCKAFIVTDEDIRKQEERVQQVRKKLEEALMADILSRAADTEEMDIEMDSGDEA
LEDGF integ inh – blocks HIV-1 LEDGF/p75-dependent DNA integration. inhibition, % at 3.7 µM. TR-FRET IN-LEDGF/p75 DNA integration, Eu/Cy5. AID 743269. 0.64% of 370,000 active;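 active means inhibition above the screen-wide mean plus 3 SD, cut at about 13% in these data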;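 further: signal is the Cy5 over europium emission ratio at 671 and 618 nm; 0% = plate median of compound wells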
UHRF1 binding – blocks human UHRF1 binding to methylated DNA; Q96T88; UHRF1 binding to methylated oligo, TR-FRET; inhibition, % at 4.4 µM; 0.75% of 370,000 active; AID 687016; in the data active means inhibition above about 21%;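 further: UHRF1 SRA domain binding a hemimethylated CpG hairpin DNA probe; 0% = median of test compound wells and 100% = reference inhibitor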
PLCg1 inh – PLC-gamma1 (human) inhibition, primary screen; P19174; purified PLC-gamma1, fluorogenic substrate, fluorescence; inhibition, % at 12.2 µM; 0.84% of 370,000 active; AID 720700
PLCgamma1 ctr – PLC-gamma1 inhibition, counter-screen for PLC-beta3 hits | shares compounds with PLCg1 inh | purified PLC-gamma1, fluorogenic substrate, fluorescence | inhibition, % at 12.3 µM | 3.1% of 3,300 active | AID 743258
PLCb3 confirm – confirmation of human PLC-beta3 inhibitors | shares compounds with PLCg1 inh | purified PLC-beta3, fluorogenic substrate fluorescence | inhibition, % at 12.3 µM | 1% of 3,300 active; in the data active means inhibition above about 11%
* = called active by the depositor. In the library only some 2.3% were active in any assay of this set; here they are far more common. Unless noted, no stated cut-off is given here; in the data, active means inhibition above about 9.5%; inactive means the rest.

Results for Fc1ccc(NC2CCC23CCC(c2ccccc2)CC3)cc1C(F)(F)F (centres undefined) ?
PLCb3 inh: 1.8; MBD2 DNA inh: -7.2; LEDGF integ inh: -3.5; UHRF1 binding: -1.9; PLCg1 inh: 0.6

How did CC1=NN2C(=N)/C(=C\c3ccc(SCc4ccccc4)o3)C(=O)N=C2S1 do in these assays?
PLCb3 inh: -14.2; MBD2 DNA inh: -0.7; LEDGF integ inh: 3.2; UHRF1 binding: 2.1; PLCg1 inh: -10.3

What do the screens show for `Cc1ccccc1-c1nnnn1C1CCS(=O)(=O)C1` (centres undefined)?
PLCb3 inh: 1.9; MBD2 DNA inh: 3.1; LEDGF integ inh: -3.4; UHRF1 binding: 0.5; PLCg1 inh: 0.5

How did O=C(NC1CCCCCCC1)C1CCN(S(=O)(=O)N2CCCC2)CC1 do in these assays?
PLCb3 inh: 2.7; MBD2 DNA inh: -0.1; LEDGF integ inh: 5.3; UHRF1 binding: 0.9; PLCg1 inh: 11.3*; PLCgamma1 ctr: -5.8; PLCb3 confirm: -5.7

How did Nc1c(O)ccc2c1C(=O)c1ccccc1C2=O do in these assays?
PLCb3 inh: 1.1; MBD2 DNA inh: -19.9; LEDGF integ inh: -8.0; UHRF1 binding: -9.7; PLCg1 inh: 2.2

How did COc1ccc(NC(=O)Nc2ccc3c(c2)C(=O)N([C@H](C)CO)C[C@H](C)[C@@H](CN(C)S(=O)(=O)c2cccs2)O3)cc1 do in these assays?
PLCb3 inh: 4.2; MBD2 DNA inh: -3.3; LEDGF integ inh: -3.4; UHRF1 binding: 1.9; PLCg1 inh: 11.4*; PLCgamma1 ctr: -3.7; PLCb3 confirm: -2.3

What do the screens show for `NC(N)=N/N=C/c1ccc(OCc2ccccc2)c(OCc2ccccc2)c1`?
PLCb3 inh: -4.0; MBD2 DNA inh: 5.2; LEDGF integ inh: -4.9; UHRF1 binding: -2.6; PLCg1 inh: 12.2*; PLCgamma1 ctr: 4.0; PLCb3 confirm: 3.7

Results for COc1ccc(/C=N/NS(=O)(=O)c2ccc(C)cc2)cc1OC(=O)c1ccccc1 ?
PLCb3 inh: -0.9; MBD2 DNA inh: -2.0; LEDGF integ inh: -2.0; UHRF1 binding: 2.5; PLCg1 inh: 10.9*; PLCgamma1 ctr: -3.3; PLCb3 confirm: -0.7

Results for Cc1[nH][nH]c(=O)c1C=NCc1cccnc1 ?
PLCb3 inh: 7.2; MBD2 DNA inh: 4.0; LEDGF integ inh: 3.3; UHRF1 binding: -2.0; PLCg1 inh: 11.0*; PLCgamma1 ctr: 0.7; PLCb3 confirm: 3.4

What do the screens show for `CC(C)CNC(=O)C1CSCCS(=O)(=O)N1Cc1ccc(F)cc1` (centres undefined)?
PLCb3 inh: 3.6; MBD2 DNA inh: -0.3; LEDGF integ inh: 3.2; UHRF1 binding: -2.0; PLCg1 inh: -0.5

Results for O=C(OCc1cc(=O)n2ccsc2n1)C1(c2ccccc2)CC1 ?
PLCb3 inh: -4.7; MBD2 DNA inh: 1.7; LEDGF integ inh: -2.8; UHRF1 binding: 1.8; PLCg1 inh: 0.1

How did COc1ccc(-n2c(SC/C=C/c3ccccc3)nnc2-c2cccs2)cc1 do in these assays?
PLCb3 inh: 0.5; MBD2 DNA inh: 5.5; LEDGF integ inh: 3.9; UHRF1 binding: 0.1; PLCg1 inh: 0.1

How did CCOC(=O)[C@@]12CCCC3=C1N(CCC3)C(=O)[C@H]2CC(=O)NCCCOC do in these assays?
PLCb3 inh: -2.2; MBD2 DNA inh: -5.9; LEDGF integ inh: -0.5; UHRF1 binding: -2.4; PLCg1 inh: 0.6

How did C1=CC2CC1CC2CN1CCN(Cc2ccccc2)CC1 (centres undefined) do in these assays?
PLCb3 inh: 0.9; MBD2 DNA inh: 0.8; LEDGF integ inh: 1.2; UHRF1 binding: 2.4; PLCg1 inh: 1.5

Results for CN(CC#Cc1ccccc1)C(N)=NC(=O)/C=C/c1cccc(C(F)(F)F)c1 ?
PLCb3 inh: -6.3; MBD2 DNA inh: 4.6; LEDGF integ inh: 0.6; UHRF1 binding: 0.5; PLCg1 inh: -3.2

Results for O=C(NCCc1ccccc1)C1CCCN1S(=O)(=O)c1ccc(F)cc1 (centres undefined) ?
PLCb3 inh: 12.1*; MBD2 DNA inh: -8.0; LEDGF integ inh: 8.4; UHRF1 binding: 1.4; PLCg1 inh: 8.5; PLCgamma1 ctr: 6.8; PLCb3 confirm: -1.3

Results for Cc1ccccc1NC(=O)Nc1ccc(C(F)(F)F)cc1 ?
PLCb3 inh: 12.0*; MBD2 DNA inh: 0.3; LEDGF integ inh: 3.6; UHRF1 binding: 4.5; PLCg1 inh: 12.7*; PLCgamma1 ctr: 0.5; PLCb3 confirm: 1.5

How did O=C(c1ccc([N+](=O)[O-])cc1)N1CCOC12CCN(c1ncc(C(F)(F)F)cc1Cl)CC2 do in these assays?
PLCb3 inh: 9.3; MBD2 DNA inh: 3.0; LEDGF integ inh: 2.3; UHRF1 binding: 5.4; PLCg1 inh: 11.0*; PLCgamma1 ctr: 2.8; PLCb3 confirm: 0.8

What do the screens show for `COC(=O)Cn1nc(-c2ccccc2)c2cccc(C(F)(F)F)c21`?
PLCb3 inh: 2.0; MBD2 DNA inh: 0.6; LEDGF integ inh: -4.4; UHRF1 binding: 0.7; PLCg1 inh: -1.5

What do the screens show for `Cc1ccc(NC2=C(Cl)C(=O)OC2OC(C)C)cc1` (centres undefined)?
PLCb3 inh: 2.5; MBD2 DNA inh: 6.0; LEDGF integ inh: 1.4; UHRF1 binding: 5.3; PLCg1 inh: 4.4

How did Cc1ccccc1-n1nc2c(c1NC(=O)c1cccs1)CS(=O)(=O)C2 do in these assays?
PLCb3 inh: -6.5; MBD2 DNA inh: -1.0; LEDGF integ inh: 0.3; UHRF1 binding: -1.7; PLCg1 inh: -0.1

Results for COc1ccc(N2CCN(CCCNC(=O)CCOC(C)(C)C)CC2)cc1 ?
PLCb3 inh: 0.2; MBD2 DNA inh: -2.5; LEDGF integ inh: 0.5; UHRF1 binding: -0.7; PLCg1 inh: 3.1

Results for O=C(O)c1ccc(S(=O)(=O)N2CCCc3ccccc32)cc1 ?
PLCb3 inh: 0.1; MBD2 DNA inh: -0.6; LEDGF integ inh: 4.5; UHRF1 binding: 2.7; PLCg1 inh: 9.9*; PLCgamma1 ctr: -4.2; PLCb3 confirm: 0.7

Results for NC(=O)COC(=O)CCCc1nc2ccccc2s1 ?
PLCb3 inh: 11.4*; MBD2 DNA inh: -4.1; LEDGF integ inh: 5.7; UHRF1 binding: 3.6; PLCg1 inh: 11.9*; PLCgamma1 ctr: -8.5; PLCb3 confirm: -3.8

Results for CC1=C(C(=O)OCc2ccc([N+](=O)[O-])cc2)N2C(=O)C(NC(=O)Cc3ccccc3)C2SC1 (centres undefined) ?
PLCb3 inh: 2.2; MBD2 DNA inh: -0.2; LEDGF integ inh: 4.1; UHRF1 binding: 4.6; PLCg1 inh: 24.0*; PLCgamma1 ctr: 23.5*; PLCb3 confirm: 0.6

What do the screens show for `Cc1cccc(N(C)C(=O)C2CCCN2S(=O)(=O)c2cccc3nsnc23)c1` (centres undefined)?
PLCb3 inh: 10.2; MBD2 DNA inh: -5.2; LEDGF integ inh: 1.6; UHRF1 binding: 0.7; PLCg1 inh: 10.3*; PLCgamma1 ctr: -4.8; PLCb3 confirm: -0.2
